The results in this text go back to PubChem BioAssay (Tox21).

Where “and” joins values, the source holds several entries; their conditions need not be identical. Equal values may be shown once. Calls of active or inactive are those of the source. Unless noted, calls follow the shape of the dose curve; as a rule, active = well fitted curve in the direction sought with a large enough effect in the repeat runs; inconclusive = weak or mixed curves; inactive = no such curve, though single readings can be large; an effect the other way counts as inactive or inconclusive.

The nature of assay [1]: qHTS assay to identify small molecule antagonists of the glucocorticoid receptor (GR) signaling pathway - cell viability counter screen (AID 720693; also: nearly all actives have a fitted effect of over 55% in size; also: potency is read from the fitted curve at half-maximal effect). (Quantitative high-throughput screening tests each substance at several concentrations.)
A short description of assay [2]: qHTS assay for identifying genotoxic compounds that show differential cytotoxicity against isogenic chicken DT40 cell lines with known DNA damage response pathways - wild type cell line (AID 743012). Also: nearly all actives have a fitted effect of over 60% in size. Also: potency is read from the fitted curve at half-maximal effect. In a few lines: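 Parental DNA repair-proficient DT40 cells, 300 per well, were pre-incubated ~0.5 h at 37 C/5% CO2, pin-dosed with compounds in DMSO, then incubated 40 h. Viability was read as CellTiter-Glo luminescence after 30 min at room temperature.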

Assay [3] can be described thus: qHTS assay for identifying genotoxic compounds that show differential cytotoxicity against isogenic chicken DT40 cell lines with known DNA damage response pathways - Rev3 mutant cell line (AID 743014). Also: nearly all actives have a fitted effect of over 55% in size. Also: potency is read from the fitted curve at half-maximal effect.
A short description of assay [4]: qHTS assay for identifying genotoxic compounds that show differential cytotoxicity against isogenic chicken DT40 cell lines with known DNA damage response pathways - Rad54/Ku70 mutant cell line (AID 743015). Also: nearly all actives have a fitted effect of over 60% in size. Also: potency is read from the fitted curve at half-maximal effect.
A short description of assay [5]: qHTS assay to identify small molecule antagonists of the androgen receptor (AR) signaling pathway - cell viability counter screen (AID 743033; also: nearly all actives have a fitted effect of over 45% in size; also: potency is read from the fitted curve at half-maximal effect).
Assay [6] has as its target Androgen receptor (Homo sapiens) (UniProt P10275). In words: qHTS assay to identify small molecule agonists of the androgen receptor (AR) signaling pathway (AID 743036; active = well fitted activation curve with a large enough effect in the signal ratio in the repeat runs, with a control signal flat, not every such curve was filed as active; inconclusive = weak or mixed curves, or effect the other way; inactive = no such curve, though single readings can be large or run the other way; the % refers to the signal ratio). In a few lines:
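Cell-based FRET reporter assay: HEK293 line with a UAS-beta-lactamase construct, compounds added in DMSO, 16 h exposure at 37C, then 2 h substrate step at room temperature and fluorescence intensity read.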

The target is the same in assay [7]. The experiment in a line: qHTS assay to identify small molecule agonists of the androgen receptor (AR) signaling pathway using the MDA cell line (AID 743040; also: nearly all actives have a fitted effect of over 20% in size). In a few lines:
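MDA-kb2 breast carcinoma cells stably carrying an MMTV-driven luciferase reporter (AR- and GR-responsive) were seeded and held 5 h at 37C, 0% CO2, then exposed to compounds in DMSO for 16 h. Luminescence was read 30 min after ONE-Glo addition.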

Assay [8] can be described thus: qHTS assay to identify small molecule antagonists of the androgen receptor (AR) signaling pathway using the MDA cell line - cell viability counter screen (AID 743041; also: nearly all actives have a fitted effect of over 45% in size; also: potency is read from the fitted curve at half-maximal effect). In a few lines:
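MDA-kb2 AR-luc human breast carcinoma cells (MMTV-luciferase, AR/GR responsive) were treated with compounds plus R1881 agonist for 16 h at 37 °C. Viability was read as CellTiter-Fluor fluorescence in the same wells as the reporter assay.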

Assay [9] addresses Androgen receptor (Homo sapiens) (UniProt P10275). The experiment in a line: qHTS assay to identify small molecule antagonists of the androgen receptor (AR) signaling pathway using the MDA cell line (AID 743042; also: nearly all actives have a fitted effect of over 55% in size; also: potency is read from the fitted curve at half-maximal effect). The procedure, abridged: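 MDA-kb2 cells (human breast carcinoma, stably carrying an MMTV-luciferase reporter responsive to AR and GR) were plated at 3,000 cells/well and preincubated 5 hr at 37C, then given compound plus R1881 agonist for 16 h. ONE-Glo luminescence was read.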

Assay [10] is described as follows: qHTS assay to identify small molecule antagonists of the thyroid receptor (TR) signaling pathway - cell viability counter screen (AID 743064). Also: nearly all actives have a fitted effect of over 50% in size. Also: potency is read from the fitted curve at half-maximal effect. The procedure, abridged: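 In rat pituitary GH3.TRE-Luc reporter cells co-exposed to compound and 1 nM T3 for 23.5 h, cytotoxicity was assessed with CellTiter-Fluor in the same wells, read by fluorescence.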
Assay [11] can be described thus: qHTS assay to identify small molecule antagonists of the thyroid receptor (TR) signaling pathway (AID 743065). Also: nearly all actives have a fitted effect of over 55% in size. Also: potency is read from the fitted curve at half-maximal effect. The procedure, abridged: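 GH3.TRE-Luc rat pituitary cells carrying two TR response elements driving luciferase were plated for 4 h, given compound plus 1 nM T3 (final), and incubated 23.5 h at 37 C. ONE-Glo luminescence measured reporter inhibition; CellTiter-Fluor fluorescence tracked cytotoxicity.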

For assay [12], the system named is thyroid hormone receptor (rat, GH3 cells). In words: qHTS assay to identify small molecule agonists of the thyroid receptor (TR) signaling pathway (AID 743066; calls by dose curve).
A short description of assay [13]: qHTS assay to identify small molecule antagonists of the estrogen receptor alpha (ER-alpha) signaling pathway - cell viability counter screen (AID 743074; calls by dose curve; also: nearly all actives have a fitted effect of over 45% in size; also: potency is read from the fitted curve at half-maximal effect).
The target in assay [14] is Estrogen receptor (Homo sapiens) (UniProt P03372). In words: qHTS assay to identify small molecule agonists of the estrogen receptor alpha (ER-alpha) signaling pathway (AID 743075; calls by dose curve; also: potency is read from the fitted curve at half-maximal effect).
Assay [15] has the same target. The experiment in a line: qHTS assay to identify small molecule agonists of the estrogen receptor alpha (ER-alpha) signaling pathway using the BG1 cell line (AID 743079). Also: nearly all actives have a fitted effect of over 20% in size. Also: potency is read from the fitted curve at half-maximal effect.
Assay [16] in a line: qHTS assay to identify small molecule antagonists of the estrogen receptor alpha (ER-alpha) signaling pathway using the BG1 cell line (AID 743080; calls by dose curve;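 also: BG1 cells stimulated with 17beta-estradiol alongside compound; nearly all actives have a fitted effect of over 25% in size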; also: potency is read from the fitted curve at half-maximal effect). In a few lines:
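After 5 days in phenol-red-free 10% charcoal-stripped FBS medium, BG1-Luc-4E2 cells were seeded, left 24 h at 37 C, co-treated with compounds and 17beta-estradiol for 21.5 h, then assayed for viability and luciferase.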

The nature of assay [17]: qHTS assay to identify small molecule antagonists of the estrogen receptor alpha (ER-alpha) signaling pathway using the BG1 cell line - cell viability counter screen (AID 743081).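 Also: compound given together with 17beta-estradiol as the ER stimulus; nearly all actives have a fitted effect of over 45% in size.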 Also: potency is read from the fitted curve at half-maximal effect.
For the next assay, the target named is Aromatase (Homo sapiens) (UniProt P11511). In words: qHTS assay to identify aromatase inhibitors (AID 743083). Also: nearly all actives have a fitted effect of over 55% in size. Also: potency is read from the fitted curve at half-maximal effect.
The nature of assay [18]: qHTS assay to identify aromatase inhibitors - cell viability counter screen (AID 743084). Also: potency is read from the fitted curve at half-maximal effect.
The target in assay [19] is Estrogen receptor (Homo sapiens) (UniProt P03372). In words: qHTS assay to identify small molecule antagonists of the estrogen receptor alpha (ER-alpha) signaling pathway (AID 743069; active = well fitted curve in the direction sought with a large enough effect in the signal ratio in the repeat runs, not every such curve was filed as active; inconclusive = weak or mixed curves, or effect the other way; inactive = no such curve, though single readings can be large or run the other way; the % refers to the signal ratio; also: potency is read from the fitted curve at half-maximal effect). The procedure, abridged:
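HEK293 cells stably carrying an ER-alpha-UAS-bla beta-lactamase reporter were pre-cultured overnight in 2% charcoal-stripped FBS medium. Test compounds in DMSO were added together with 17beta-estradiol for 18 hr at 37C. Read-out was fluorescence after 2 hr with LiveBLAzer B/G FRET substrate at room temperature.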

Androgen receptor (Homo sapiens), sequence (P10275 whole entry, looked up): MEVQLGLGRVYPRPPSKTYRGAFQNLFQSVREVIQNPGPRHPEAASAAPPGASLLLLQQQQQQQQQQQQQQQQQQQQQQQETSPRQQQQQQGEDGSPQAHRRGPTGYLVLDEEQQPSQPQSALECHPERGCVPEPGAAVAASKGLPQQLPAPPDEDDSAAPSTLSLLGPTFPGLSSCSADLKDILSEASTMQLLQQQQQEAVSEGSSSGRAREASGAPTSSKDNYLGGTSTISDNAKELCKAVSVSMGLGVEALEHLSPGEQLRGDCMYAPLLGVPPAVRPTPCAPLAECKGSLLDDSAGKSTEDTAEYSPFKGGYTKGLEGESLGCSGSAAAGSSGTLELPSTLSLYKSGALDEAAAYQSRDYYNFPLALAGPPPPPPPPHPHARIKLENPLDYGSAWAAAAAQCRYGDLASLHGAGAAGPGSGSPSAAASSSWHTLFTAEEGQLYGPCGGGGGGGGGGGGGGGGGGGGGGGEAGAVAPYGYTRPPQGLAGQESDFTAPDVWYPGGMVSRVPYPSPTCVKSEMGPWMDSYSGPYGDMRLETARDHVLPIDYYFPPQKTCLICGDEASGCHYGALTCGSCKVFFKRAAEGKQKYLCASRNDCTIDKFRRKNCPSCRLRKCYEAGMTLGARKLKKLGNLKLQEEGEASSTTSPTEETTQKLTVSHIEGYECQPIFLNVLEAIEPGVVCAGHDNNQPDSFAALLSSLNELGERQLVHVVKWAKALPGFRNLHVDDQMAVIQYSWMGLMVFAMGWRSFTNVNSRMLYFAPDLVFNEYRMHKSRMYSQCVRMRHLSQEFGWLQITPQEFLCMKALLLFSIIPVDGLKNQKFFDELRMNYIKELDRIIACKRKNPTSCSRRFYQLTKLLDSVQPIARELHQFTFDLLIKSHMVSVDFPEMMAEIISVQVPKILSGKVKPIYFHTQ
Estrogen receptor (Homo sapiens), sequence (P03372 whole entry, looked up): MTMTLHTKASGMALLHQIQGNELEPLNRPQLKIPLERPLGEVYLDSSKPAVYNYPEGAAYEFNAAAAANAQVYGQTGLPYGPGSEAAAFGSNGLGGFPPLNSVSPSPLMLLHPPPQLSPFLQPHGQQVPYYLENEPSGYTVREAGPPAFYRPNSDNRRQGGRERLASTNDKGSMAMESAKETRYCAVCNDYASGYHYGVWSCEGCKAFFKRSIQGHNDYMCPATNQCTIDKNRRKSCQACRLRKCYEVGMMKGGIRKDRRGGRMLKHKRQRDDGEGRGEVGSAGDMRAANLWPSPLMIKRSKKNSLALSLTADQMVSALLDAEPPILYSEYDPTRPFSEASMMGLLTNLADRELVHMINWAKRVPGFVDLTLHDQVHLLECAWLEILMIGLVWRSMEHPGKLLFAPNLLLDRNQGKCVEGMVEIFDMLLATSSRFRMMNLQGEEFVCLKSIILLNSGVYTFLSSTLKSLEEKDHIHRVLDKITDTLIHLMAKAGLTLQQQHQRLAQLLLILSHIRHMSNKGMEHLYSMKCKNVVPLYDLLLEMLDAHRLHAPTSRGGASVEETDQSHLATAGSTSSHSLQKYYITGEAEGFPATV
Aromatase (Homo sapiens), sequence (P11511 whole entry, looked up): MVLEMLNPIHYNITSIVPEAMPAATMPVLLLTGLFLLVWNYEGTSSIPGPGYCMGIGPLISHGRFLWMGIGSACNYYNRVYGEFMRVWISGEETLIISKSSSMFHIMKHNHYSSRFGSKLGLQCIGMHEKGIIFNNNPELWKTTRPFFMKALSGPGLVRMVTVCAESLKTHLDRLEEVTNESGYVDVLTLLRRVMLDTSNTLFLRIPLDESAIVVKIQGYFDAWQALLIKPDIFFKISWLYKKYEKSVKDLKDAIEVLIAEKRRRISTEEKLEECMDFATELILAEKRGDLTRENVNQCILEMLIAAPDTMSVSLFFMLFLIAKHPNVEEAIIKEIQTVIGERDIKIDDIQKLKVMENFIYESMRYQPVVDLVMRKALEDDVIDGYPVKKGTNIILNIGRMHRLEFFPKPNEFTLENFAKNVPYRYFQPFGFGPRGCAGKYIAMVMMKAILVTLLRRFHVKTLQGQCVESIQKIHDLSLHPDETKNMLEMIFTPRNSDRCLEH

Consider `CC[C@H]1C[C@@H]2C[C@H]3c4[nH]c5ccc(OC)cc5c4CCN(C2)[C@@H]13`, for which the Potency entry in assay [1], in [5], in assay [6], in assay [7], in assay [8] and in assay [9] was “inactive” each time. The Potency result (in assay [13]; in assay [14]; in assay [15]; in assay [16]; in [17]; with Aromatase (Homo sapiens)) was “inactive” in each case. In assay [18], the Potency entry was “inactive”. In addition, the Potency is 23.9 µM (active) in assay [2]; 47.7 µM (active) in assay [3]; 53.5 µM (active) in assay [4]; 60.1 µM (active) in [10]; 30.1 µM (active) in assay [11]. The call in [12] was inactive.

For the compound `CC(=O)C(Cl)(Cl)Cl`, the Potency entry in assay [1], in assay [7] and in assay [13] was “inactive” in each case. Besides, the Potency was 13.2 µM (active) in assay [2]; 16.6 µM (active) in assay [3]; 16.6 µM (active) in [4]; 10.6 µM (active) in [5]; 26.4 µM (active) in [8]; 13.2 µM (active) in assay [9]. Also, the Potency was 5.9 µM (active) in [10]; 1.88 µM [inconclusive] (active) in [19]; 23.5 µM (active) in [17]; 13.2 µM (active) with Aromatase (Homo sapiens); 18.7 µM (active) in assay [18]. Also, the outcome in [12] was inactive.

`CCCCCCCCCC[N+](C)(C)CCCCCCCCCC`: the Potency in [1] is 24.5 µM (active); in assay [2] it was 668 nM (active) and 433 nM (active); in [3], 841 nM (active) and 433 nM (active); in assay [4], 1.06 µM (active) and 344 nM (active); in assay [5], 16.9 µM (active) and 19.5 µM (active); in [8], 24.8 µM (active) and 30.6 µM (active). Also, the Potency was 5.96 µM (active) and 12.2 µM (active) in assay [10]; 10.7 µM (active) and 38.9 µM (active) in assay [13]; 33.5 µM (active) in [16]; 13.3 µM (active) and 24.3 µM (active) in the assay with Aromatase (Homo sapiens); 21.1 µM (active) and 61.1 µM (active) in assay [18]. Also, the Potency result in assay [14] and in [17] was “inactive” in each case.

Regarding `COc1ccc(OC)c(CC(C)N)c1` (stereo unspecified), the Potency entry in assay [1], in assay [2], in assay [3], in assay [4], in assay [5] and in [8] was “inactive” in each case. The Potency entry in [10], in [19], in assay [14], in [15], in assay [16] and in assay [17] was “inactive” throughout. Further, the Potency entry (with Aromatase (Homo sapiens); in [18]) was “inactive” throughout.

Regarding `CC(c1ccc(O)cc1)c1ccc(O)cc1`, the Potency entry in assay [1], in assay [2], in assay [3], in assay [4], in [5] and in [8] was “inactive” in each case. Moreover, the Potency result (in [10]; in assay [11]; in [13]; in [16]; in assay [17]; with Aromatase (Homo sapiens)) was “inactive” each time. Also, the call in assay [12] was inactive.

With `CCCCCCCCCCCCCN1CC(C)OC(C)C1` (stereo unspecified), the Potency entry in assay [1], in [5], in assay [8], in assay [10], in assay [11] and in assay [19] was “inactive” throughout. The Potency entry (in assay [13]; in assay [14]; in [15]; in [16]; in assay [17]; with Aromatase (Homo sapiens)) was “inactive” each time. Besides, in assay [18], the Potency entry is “inactive”. Besides, the Potency was 54.5 µM (active) in [2], 27.3 µM (active) in assay [3] and 30.6 µM (active) in [4]. Moreover, the call in assay [12] was inactive.

`Oc1ccc(C(=C(Cl)Cl)c2ccc(O)cc2)cc1`: the Potency result in assay [1], in assay [2], in assay [3], in [4], in assay [5] and in assay [8] was “inactive” each time. The Potency entry (in assay [10]; in [16]; in [17]; with Aromatase (Homo sapiens)) was “inactive” throughout. For the same compound, the compound was classed as inactive in assay [12]. Further, the values for the Potency in assay [19], in [15] and in [18] were 48.9 µM [inconclusive] (active), 0.243 µM (active) and 48.5 µM (active), respectively.

As for `CCCCCCCCCCCCCC[P+](CCCCCC)(CCCCCC)CCCCCC` (tested in a mixture with another compound), the Potency was 2.75 µM (active) in assay [1]; 3.44 µM (active) in [2]; 3.86 µM (active) in assay [3]; 3.06 µM (active) in [4]; 1.95 µM (active) in assay [5]; 4.33 µM (active) in assay [8]. For the same compound, the Potency in assay [10] is 2.43 µM (active); in assay [11], 1.54 µM (active); in [19], 0.246 µM [inconclusive] (active); in [13], 7.76 µM (active); in assay [16], 2.73 µM (active); in assay [17] it was 9.69 µM (active). The Potency in the assay with Aromatase (Homo sapiens) was 3.06 µM (active); in [18] it was 6.11 µM (active).

Consider `CC1(C)C(/C=C(\Cl)C(F)(F)F)C1C(=O)OC(C#N)c1cccc(Oc2ccccc2)c1` (stereo unspecified), for which the Potency result in [1], in assay [2], in assay [3], in [4], in assay [5] and in assay [8] was “inactive” throughout. Moreover, the Potency result (in [10]; in [11]; in assay [13]; in assay [17]; with Aromatase (Homo sapiens); in assay [18]) was “inactive” each time. In assay [12], the call was inactive.

Take `O=C(O)c1cc[c]([Hg][Cl])cc1`: the Potency entry in assay [1], in [2], in [8], in [19], in [13] and in assay [17] was “inactive” throughout. The Potency in [3] is 1.93 µM (active); in [4], 1.54 µM (active); in assay [5], 54.9 µM (active); in assay [10], 17.2 µM (active); in assay [14], 49 µM [activator] (active); with Aromatase (Homo sapiens) it was 61.1 µM (active). Also, in [18], the Potency was 61.1 µM (active). In assay [12], the compound was called inactive.

Turning to `CN(C)CCc1c[nH]c2cccc(O)c12`, the Potency entry in assay [1], in assay [5], in [8], in [10], in assay [13] and in [18] was “inactive” in each case. Moreover, the Potency in assay [2] was 30.3 µM (active); in [3], 60.5 µM (active); in assay [4], 42.8 µM (active). The compound was called inactive in assay [12].

With `CCN`, the Potency entry in assay [1], in assay [2], in assay [3], in [4], in [5] and in [8] was “inactive” each time. In addition, the Potency result (in assay [10]; in [13]; in [16]; in assay [17]; in the assay with Aromatase (Homo sapiens); in assay [18]) was “inactive” each time. Further, the result in assay [12] was inactive.

Regarding `CC(C)CC(C)N` (stereo unspecified), the Potency entry in assay [1], in [2], in [3], in [4], in assay [5] and in assay [8] was “inactive” in each case. The Potency result in [10], in assay [11], in assay [19], in [13], in [14] and in [15] was “inactive” each time. Besides, the Potency entry (in [16]; in assay [17]; with Aromatase (Homo sapiens); in assay [18]) was “inactive” in each case. Also, the call in assay [12] was inactive.
